The values that follow come from PubChem BioAssay (NCI).

Assay in all cases: NCI-60 one-dose screen, 48 h (100 = growth as untreated, 0 = no growth, -100 = all killed)
Holding throughout (settings): 10 µM unless noted

Assay [1] relates to HCT-15 colon.
For assay [2], the system named is HT29 colon.
The test system of assay [3] is SNB-75 CNS.
Assay [4] concerns SNB-19 CNS.
The test system of assay [5] is U251 CNS.
Assay [6] deals with PC-3 prostate.
The test system of assay [7] is SK-MEL-5 melanoma.
Assay [8] relates to UACC-62 melanoma.
The test system of assay [9] is LOX IMVI melanoma.
In assay [10] the test system is SK-MEL-28 melanoma.
The test system of assay [11] is SK-MEL-2 melanoma.
Assay [12] concerns EKVX NSCLC.
Assay [13] deals with SN12C renal.
For assay [14], the system named is UO-31 renal.
Assay [15] deals with TK-10 renal.
The subject of assay [16] is ACHN renal.
For assay [17], the system named is CAKI-1 renal.
Assay [18] has as its system A498 renal.
The test system of assay [19] is CCRF-CEM leukemia.
The test system of assay [20] is MOLT-4 leukemia.

Each structure is given as a SMILES string. This is part of a sample that, as a whole, favours compounds with a hit. Of some 83,000 tested, about 20% had one in any assay.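 Results are percent growth after 48 hours of single-concentration exposure. 100 means growth as in untreated cells, lower positive values show inhibition; negative values down to -100 show cell death.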 Unmarked numbers belong to inactive results. Calls of active or inactive are those of the source. Rule for the calls: active = growth percent below 10; inactive = the rest.

`CCCCCCCCCCCCCCCCCCOc1ccccc1CC(=O)OCC[N+]1(C)CCCC1`: the growth in [1] was 68.1%; in assay [2], 12.4%; in assay [3], 7.26% (active); in assay [4] it was 31.1%; in [5], 7.62% (active); in assay [6], 21.8%. Also, the growth in assay [7] was 1.15% (active); in assay [8], 23.3%; in assay [9] it was -94.4% (active); in assay [10], 49.7%; in assay [11], 65.6%; in assay [12] it was 53.8%. In addition, the growth was 12.7% in [13]; 62.8% in assay [14]; 45.2% in assay [15]; 78.9% in assay [16]; 30.9% in assay [17]; 60.7% in assay [18]. For the same compound, the growth is 19.8% in assay [19] and 18.1% in assay [20].
As for `CC(C)CCC[C@@H](C)[C@H]1CC[C@H]2[C@@H]3CC=C4C[C@@H](C(C(=O)O)C(=O)O)CC[C@]4(C)[C@H]3CC[C@]12C`, the growth in assay [1] is -6.36% (active); in [2] it was -35.1% (active); in assay [3] it was -61.1% (active); in assay [4], 18.6%; in [5], -46.8% (active); in assay [6], -5.95% (active). Further, the growth in [7] is -96% (active); in assay [8], -53.4% (active); in [9], -29.3% (active); in [10], -49.6% (active); in [11], -58.5% (active); in assay [12], -32.4% (active). The growth in assay [13] was -12.2% (active); in assay [14] it was -53.4% (active); in assay [15], -52% (active); in assay [16] it was -17.7% (active); in assay [17] it was -51% (active); in [18] it was -84.4% (active). Besides, the figures for the growth in assay [19] and in [20] were -24.3% (active) and -56.2% (active), respectively.
As for `N#CC1=C(c2ccc(Cl)cc2)Nc2c(c(-c3ccc(Cl)cc3)nn2-c2ccccc2)C12C(=O)Nc1ccc(Cl)cc12` (stereo not given), the growth in [1] is 18.4%; in [2] it was 32.4%; in assay [3] it was 19%; in assay [4], 24.4%; in assay [5], 25.3%; in assay [6] it was 21.5%. Also, the growth in assay [7] is 78.7%; in [8], 54.6%; in assay [9] it was 41.5%; in [10] it was 79.6%; in [11], 74.9%; in assay [12], 38.8%. For the same compound, the growth in assay [13] is 56.5%; in assay [14], 23.5%; in [15], 44.9%; in assay [16] it was 34.6%; in assay [17], 35.8%; in [18], 51.6%. Also, the values for the growth in assay [19] and in [20] were 35.9% and 35.1%, respectively.
Regarding `C/C(Nc1ccc(Cl)c(Cl)c1)=C1\CCOC1=O`, the growth in assay [1] is 84%; in assay [2] it was 84.8%; in [3] it was 78.6%; in assay [4], 106%; in assay [5] it was 91%; in assay [6] it was 86.8%. Besides, the growth is 101% in assay [7]; 71.2% in [8]; 67.6% in assay [9]; 111% in [10]; 97% in [11]; 77.4% in [12]. The growth in assay [13] was 88.9%; in assay [14], 84.3%; in assay [15], 104%; in assay [16] it was 79.7%; in assay [17], 57.7%; in assay [18], 93.5%. The growth is 81.5% in assay [19] and 80.9% in assay [20].
For the compound `Cc1ccc(Cc2cnc(NC(=O)c3cc(Br)cs3)s2)cc1`, the growth was 24.4% in assay [1]; 16.3% in assay [2]; 64.5% in [3]; 54% in assay [4]; 46.9% in [5]; 46.4% in assay [6]. For the same compound, the growth was 46% in assay [7]; 44.7% in assay [8]; 54.6% in assay [9]; 61.7% in assay [10]; 26.9% in assay [11]; 78.3% in assay [12]. For the same compound, the growth in assay [13] is 68.7%; in assay [14] it was 71.7%; in assay [15], 78.1%; in assay [16] it was 81.9%; in [17], 53.9%; in [18], 55.1%. Also, the growth in assay [19] was 31.8%; in [20], 36.1%.
For the compound `COc1ccc(-c2cn(-c3cc(OC)c(OC)c(OC)c3)c(=O)n2C(C)=O)cc1`, the growth in assay [1] was 90.9%; in [2], 85.4%; in [3] it was 88.3%; in assay [4] it was 92.9%; in assay [5] it was 97.6%; in assay [6] it was 105%. Besides, the growth in assay [7] was 94%; in [8], 84.2%; in [9], 95.5%; in assay [10], 103%; in assay [11], 86.3%; in assay [12], 91%. The growth in assay [13] is 91.3%; in [14], 84.3%; in assay [15], 98.9%; in [16], 87.1%; in assay [17], 12.1%; in [18], 68.3%. Moreover, the figures for the growth in assay [19] and in [20] were 91.7% and 75.1%, respectively.
`COc1cc(CNS(=O)(=O)c2ccc(C)cc2)ccc1OCc1cn(-c2ccc(Br)cc2)nn1`: the growth in assay [1] was 103%; in assay [2], 105%; in [3], 87%; in assay [4], 104%; in assay [5], 101%; in [6] it was 92.2%. The growth in [7] was 97.8%; in [8] it was 94.3%; in assay [9], 97.9%; in [10], 99.7%; in [11], 104%; in assay [12], 93.1%. Further, the growth was 105% in assay [13]; 69.3% in [14]; 112% in [15]; 98.4% in assay [16]; 91.6% in assay [17]; 70.6% in assay [18]. The growth is 90.4% in [19] and 101% in assay [20].
